# High-throughput results deposited in PubChem BioAssay by several laboratories.
# In the library only some 1.5% were active in any assay of this set; here they are far more common.
# PriA SSB inh: K. pneumoniae PriA-SSBct interaction inhibition; AID 1272365; AlphaScreen SSBct-PriA binding, biotinylated peptide; inhibition, % at 33 µM; 0.6% of 430,000 active; in the data active = inhibition mostly above about 37%, no sharp cut-off; inactive = mostly below about 20%;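 also: plate controls were negative control peptide for no effect and reference peptide for full effect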
# CCHFV vOTU inh: CCHFV vOTU protease inhibition. Pep-AMC fluorescence. inhibition, % at 11.5 µM. 0.55% of 370,000 active. AID 651958; in the data active = inhibition above about 30%; also: 0% = vehicle wells with enzyme and 100% = no enzyme wells
# Sa ugtP lethal: growth inhibition of S. aureus ugtP deletion strain. S. aureus RN4220 ugtP deletion, OD600 growth, 16 h. growth inhibition, % (concentration not given with the values). 0.54% of 330,000 active; in the data active = growth inhibition above about 68%;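 also: plate controls were untreated wells for no effect and antibiotic for full effect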
# VHR inh abs: inhibitors of human VHR1 phosphatase (DUSP3); recombinant VHR phosphatase, pNPP absorbance; 0.52% of 290,000 active; P51452; inhibition, % at 13.3 µM; AID 1654; in the data active = inhibition above about 50%
# Target sequence (P51452 whole entry, looked up): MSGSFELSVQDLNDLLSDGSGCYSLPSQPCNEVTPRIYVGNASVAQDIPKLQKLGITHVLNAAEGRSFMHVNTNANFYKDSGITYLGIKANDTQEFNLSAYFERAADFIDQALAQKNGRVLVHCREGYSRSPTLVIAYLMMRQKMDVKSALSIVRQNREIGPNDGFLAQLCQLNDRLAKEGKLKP
# Sa RN4220 lethal: kills Staphylococcus aureus RN4220 | S. aureus RN4220 growth, OD600, 16 h | inhibition, % (no concentration beside the values) | 0.33% of 330,000 active | AID 1259311; in the data active = inhibition above about 85%;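 also: plate controls were untreated cells for no effect and reference antibiotic for full effect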
# The depositor's hits bear a star; i = inactive; x = no result shown; ! = not active in a repeat.
SMILES,PriA SSB inh,CCHFV vOTU inh,Sa ugtP lethal,VHR inh abs,Sa RN4220 lethal
COc1ccc(N2CC(C(=O)N[C@@H](CC(C)C)C(=O)NC3CCCCC3)CC2=O)cc1 (some centres undefined),0,18,3,56*,0
COc1cccc(-c2cc(C(=O)NC[C@H]3CCCN3c3ccccc3)n(C)n2)c1,23,x,x,x,x
CC(=O)N1CCc2ccc(NS(=O)(=O)c3ccc(F)c(Cl)c3)cc21,-10,x,x,x,x
CCOC(=O)c1ccc(NC(=O)c2oc3ccc(C)cc3c2C)cc1,-6,x,x,x,x
COc1cc2nc(SCC(=O)Nc3cc(C)[nH]n3)n3nc(-c4ccccc4)nc3c2cc1OC,1,x,x,x,x
COc1cc(CNc2ccc(O)cc2)cc(Br)c1OCc1ccccc1,1,94*,23,22,-11
CS(=O)(=O)c1ccc(CC(=O)Nc2nc(-c3ccccn3)cs2)cc1,75*,x,x,x,x
Cc1c(CCC(=O)O)c(=O)oc2c(C)c3occ(-c4ccc(Cl)cc4)c3cc12,8,-3,101*,-2,96*
CC1(C)NCCNC1=O,-4,x,x,x,x
CC1(c2ccccc2)NC(=O)N(CC(=O)Nc2nc(-c3ccccn3)cs2)C1=O (centres undefined),75*,5,4,x,1
Cc1ccn(-c2ccc(Nc3ccc(NC(=O)c4ccco4)cc3)nn2)n1,55*,x,x,x,x
CC(=O)Nc1ccc(C(=O)Nc2nc(-c3ccccn3)cs2)cc1,78*,-12,-4,10,6
O=C(NNC(=O)c1cccc(Cl)c1)NNC(=O)c1cccc(Cl)c1,-12,22,2,x,3
O=C(NCC#CCOc1cccc(C(F)(F)F)c1)c1ccccc1F,-12,x,x,x,x
Cc1nn(-c2ccccc2)c2c1C1(C(=O)N(C(C)C)c3ccccc31)C(C#N)=C(N)O2 (centres undefined),2,6,67,-15,92*
COC(=O)c1ccc(C(=O)NC[C@H](O)c2cn(C)c3ccccc23)cc1,-19,x,x,x,x
O=C(Nc1nc(-c2ccccn2)cs1)C1CC1c1ccco1 (centres undefined),99*,x,x,x,x
COCCCNC(=O)C[C@@H]1C[C@@]2(C(=O)OC)CCCCC=C2N(CCC2=CCCCC2)C1=O,x,2,x,x,x
Cc1cccc(NC(=S)Nc2cccc3ccccc23)c1,33,-3,10,19,-3
COc1cc([N+](=O)[O-])cc(C=NNC(=O)Cn2cncn2)c1O,23,x,2,x,3
O=C(Nc1nc(-c2ccc(Cl)s2)cs1)c1ccccc1,-14,17,94*,-42,6
O=C(CSc1nnc(-c2ccccn2)n1Cc1ccco1)c1ccc(Cl)cc1,90*,4,-10,11,13
O=C(NCc1ccc(OC(F)(F)F)cc1)c1cnn2c1OCCC2,-15,x,x,x,x
CCCCC(NC(=O)Cc1c(C)c2cc3c4c(oc3c(C)c2oc1=O)CCCC4)C(=O)O (centres undefined),-9,-23,0,52*,5
NC(=O)c1oc2ccccc2c1NC(=O)c1ccc([N+](=O)[O-])o1,-3,11,100*,17,100*
SMILES,PriA SSB inh,CCHFV vOTU inh,Sa ugtP lethal,VHR inh abs,Sa RN4220 lethal
COc1cc(SSc2cc(OC)cc([N+](=O)[O-])c2N)c(N)c([N+](=O)[O-])c1,-1,25,87*,-5,38
Cc1ccc(NC(=S)NNC(=O)c2ccc(N3CCOCC3)c([N+](=O)[O-])c2)cc1Cl,38*,1,x,0,x
COc1ccc(NC(=O)CCCN2C(=O)CN(C)C2=O)c(OC)c1,57*,2,-2,x,-1
O=C(Nc1cccc2c1CCCC2)c1ccccc1Br,0,7,8,52*,10
CCCN1CCCc2cc(CCNC(=O)c3ccc(OC)cc3)ccc21,74*,x,x,x,x
Nc1ccc(N=Nc2ccccc2)cc1,49,13,-3,23,8
CCCN(CCC)c1ccc(C(=S)N2CCNCC2)cc1,36*,x,x,x,x
Oc1[nH]c2ccc(Br)cc2c1N=NC(=S)Nc1ccc(F)cc1,-10,9,100*,8,99*
CCNC(=O)C1Cc2ccccc2N1S(=O)(=O)c1ccc(CC)s1 (centres undefined),12,x,x,x,x
Cc1ccc(Nc2ccc(NC(=O)Cc3ccccc3)cc2)nn1,-2,x,x,x,x
Fc1cccc(C=NNc2ncnc3nc[nH]c23)c1,-11,x,x,x,x
CCN1c2ccccc2NC2N=C(OC)C(c3ccccc3)C21 (centres undefined),54*,x,2,-5,3
O=C(Nc1ccc2oc(=O)ccc2c1)c1ccc(-c2cccc(Cl)c2)o1,-9,3,4,26,3
O=C(NNC(=O)c1ccc([N+](=O)[O-])o1)c1ccccc1,-4,9,99*,-8,13
O=C(c1nc2ccccc2s1)N1CCC[C@H](Cc2nc(-c3ccccc3F)no2)C1,-7,x,x,x,x
O=[N+]([O-])c1ccc(NNC(=S)NC2CCS(=O)(=O)C2)c([N+](=O)[O-])c1 (centres undefined),51*,x,x,x,x
COc1cccc(Oc2cc(NN3CCCCC3)c([N+](=O)[O-])cc2[N+](=O)[O-])c1OC,48*,2,1,17,4
Cn1c(=O)oc2ccc(S(=O)(=O)NCCn3ccc(-c4ccccn4)n3)cc21,-2,x,x,x,x
N#CC(C#N)=C(Nc1ccc(F)cc1)SCc1cccc(F)c1,-8,3,98*,-5,99*
COC(=O)c1ccc(NC(=O)CN2CCC(C(N)=O)CC2)cc1,-7,x,x,x,x
O=C(/C=C/c1cccc(C(F)(F)F)c1)Nc1cccc(C(F)(F)F)c1,-45,8,100*,26,100*
CCCCCCn1c(C(C)NC(=O)c2ccco2)nc2ccccc21 (centres undefined),-7,7,-17,54*,6
CN(C)c1ccc(/C=C/c2cc[n+](C)c3ccccc23)cc1,19,11,x,17,x
CCN1CCN(C(=S)c2ccc(Br)cc2)CC1,-20,-4,5,52*,0
CC1(c2ccccc2)CC(C)(C)N(C(=O)C2CCCO2)c2ccccc21 (centres undefined),-7,35*,12,-23,14
SMILES,PriA SSB inh,CCHFV vOTU inh,Sa ugtP lethal,VHR inh abs,Sa RN4220 lethal
COc1cccc(C2CC(c3cccs3)=NN2C(=O)CSC2=NN3CCCC(=O)N=C3S2)c1OC (centres undefined),2,-2,10,53*,7
Nc1ccc(SCc2nc3cccc4c3n2CCC4)cc1,44*,-9,x,32,x
Cc1ccccc1OCC(=O)N1Cc2cncnc2C1,-7,x,x,x,x
O=C(c1cccs1)N(Cc1ccco1)c1nc(-c2ccc(F)cc2)cs1,1,6,92*,25,-16
Cc1ccc(OC(=O)C2c3ccccc3Oc3ccccc32)cc1C,-23,15,90*,-7,-1
Cn1c(N)c(C(=O)COC(=O)c2ccco2)c(=O)n(C)c1=O,20,0,2,57*,-9
COC(=O)/C(=C/Nc1cccc2ccccc12)[N+](=O)[O-],x,-29,2,-8,2
O=C(NCc1cc(-c2ccc3c(c2)OCCO3)on1)C1CCCC1,-11,x,x,x,x
Cn1cccc1C(=O)N1CCN(c2cc(C(F)(F)F)ncn2)CC1,2,x,x,x,x
Cc1nn(C)cc1/C=N/NC(=O)c1ccco1,i,6,x,16,x
O=[N+]([O-])c1cc(F)cc2cccnc12,55*,x,x,x,x
O=C(CSc1nc2sc3c(c2c(=O)n1-c1ccccc1)CCC3)Nc1ccc(Cl)c(C(F)(F)F)c1,-10,x,x,x,x
